The list is not random: actives were taken first. Their share in the collection is about 12%.
PLK1 PBD block: inhibitors of human PLK1 polo-box domain binding | Plk1 PBD binding of FITC phosphopeptide, fluorescence polarization | Potency, µM, inactives show max response, negative = inhibition, actives largely listed as inhibitors | actives 2.8% (n = 360,000) | AID 720504; note: series mostly up to about 57 µM; % is set by controls: 0 for no effect and ±100 for the full control effect; nearly all actives have a fitted effect of over 65% in size
JMJD2A Tudor inh: inhibitors of human JMJD2A Tudor domain | actives 4.4% (n = 390,000) | AID 504339 | Potency, µM (top dose mostly 114 µM), without a hit: at the top dose activity change, negative = inhibition, actives largely listed as inhibitors | AlphaScreen JMJD2A-Tudor / H3K4me3 peptide binding; note: % is set by controls: 0 for no effect and ±100 for the full control effect; nearly all actives have a fitted effect of over 50% in size
BAZ2B inh: BAZ2B (human) inhibition. actives 4.4% (n = 360,000). AID 504333. AlphaScreen BAZ2B-H3K14Ac peptide displacement. Q9UIF8. Potency, µM (highest dose often 114 µM), inactives show top-dose activity change, negative = inhibition, usual class: inhibitors; note: % is set by controls: 0 for no effect and ±100 for the full control effect; nearly all actives have a fitted effect of over 60% in size
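AlphaScreen displacement of biotin-H3(5-23)K14Ac peptide (50 nM final) from BAZ2B (50 nM final) in PBS pH 7.4, 0.01% Tween-20; complex preformed 30 min RT, then compounds (top 110 uM) 30 min RT, beads 20 min dark.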
HP1b binding inh: inhibitors of HP1-beta chromodomain binding to methylated histone tails | P83916 | AlphaScreen HP1-beta / biotin-H3K9me3 peptide binding | Potency, µM (top dose mostly 114 µM), without a hit: top-dose activity change, negative = inhibition, usual class: inhibitors | actives 0.56% (n = 390,000); note: nearly all actives have a fitted effect of over 70% in size
Target sequence (P83916 whole entry, looked up): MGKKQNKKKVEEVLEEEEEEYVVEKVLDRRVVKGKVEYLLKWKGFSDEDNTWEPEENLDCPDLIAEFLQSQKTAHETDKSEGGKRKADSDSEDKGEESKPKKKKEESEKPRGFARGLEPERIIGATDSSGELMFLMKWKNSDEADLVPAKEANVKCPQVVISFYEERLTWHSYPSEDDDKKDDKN
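HP1-beta protein (50 nM final) preincubated 30 min at room temperature with biotinylated H3(1-18)K9me3 peptide (50 nM) in PBS pH 7.4, 0.01% Tween-20, then compound added for 30 min. AlphaScreen streptavidin donor/nickel chelate acceptor beads (10 ug/mL final), 30 min dark, luminescence read.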
G9a block: G9a (human) methyltransferase inhibition. Q96KQ7. G9a H3K9 monomethylation, AlphaScreen, 2 h. Potency, µM (series often up to 102 µM), without a hit: top-dose activity, negative = inhibition, hits mostly inhibitors. actives 8.8% (n = 350,000). AID 504332; note: % is set by controls: 0 for no effect and ±100 for the full control effect; nearly all actives have a fitted effect of over 75% in size
Target sequence (Q96KQ7 913-1193 limits assumed): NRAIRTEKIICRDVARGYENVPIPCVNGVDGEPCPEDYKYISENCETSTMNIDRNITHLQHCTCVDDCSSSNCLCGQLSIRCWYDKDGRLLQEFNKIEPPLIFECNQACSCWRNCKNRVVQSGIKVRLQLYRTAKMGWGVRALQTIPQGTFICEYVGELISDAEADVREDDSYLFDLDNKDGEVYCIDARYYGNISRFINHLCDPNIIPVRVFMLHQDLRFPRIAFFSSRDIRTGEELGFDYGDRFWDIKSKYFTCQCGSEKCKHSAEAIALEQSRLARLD
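Chemiluminescent proximity detection of H3K9 monomethylation, read after 10 min bead incubation in the dark. Reaction: 20 nM G9a, 500 nM biotin-H3K9 peptide, 20 uM SAM cofactor, 2 h, room temperature, following 15 min enzyme-compound preincubation.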
Sfp inh: blocks B. subtilis Sfp PPTase activity; Q9F4F7; Biochemical Sfp PPTase activity, qHTS; Potency, µM, without a hit: largest response in the series, negative = inhibition, most hits filed as inhibitors; actives 3.5% (n = 310,000); AID 1490;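 note: the enzyme is Sfp with the accession as filed and its product quenches rhodamine fluorescence; 0% = enzyme reaction without inhibitor and -100% = no enzyme wells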
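With Hepes-Na pH 7.6 buffer containing 10 mM MgCl2, Sfp (15 nM) modified BHQ-2-YbbR (12.5 uM) using rhodamine-CoA (5 uM). Two reads 30 minutes apart at 525/598 nm yielded each well's rate.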
* marks the source's active call; other numbers are inactive results; ? = inconclusive; nt = not tested or not shown; [ ] = another dose, or the depositor's remark. Calls come from the whole dose curve; as a rule, active = well fitted curve in the direction sought with a large enough effect; inconclusive = small, poorly fitted or top-dose-only effect, or another doubt; inactive = no such curve, though single readings can be large; an effect the other way counts as inactive or inconclusive. Potency is the fitted concentration of half-maximal effect.

SMILES	PLK1 PBD block	JMJD2A Tudor inh	BAZ2B inh	HP1b binding inh	G9a block	Sfp inh
CCC(=O)c1ccc(OCC(=O)Nc2nc(C)cs2)cc1	1%	-14%	nt	25%	nt	nt
C/C=C/c1ccc(OCC(=O)N2CCc3cc(OC)c(OC)cc3C2)c(OC)c1	-4%	-22%	?	7%	-25%	3%
CCc1nc2ccc(C(=O)NCc3ccc(OC)cc3)cn2c1N(CCC(C)C)CCN(C)C	-5%	nt	nt	nt	nt	nt
O=C(O[C@@H]1Cc2c(O)cc(O)cc2OC1c1ccc(O)c(O)c1)c1cc(O)c(O)c(O)c1 (some centres undefined)	nt	nt	nt	nt	nt	50µM*
COc1ccccc1N=C(C)C1=C(O)CC(c2ccccc2)CC1=O (centres undefined)	-3%	?	?	18%	50µM*	14%
O=C(NCc1cccnc1)NC1(C(F)(F)F)Oc2ccccc2O1	2%	-17%	8%	34%	40µM*	-5%
COc1cccc(/C=C2\SC(N3CCC(C)CC3)=NC2=O)c1OC	?	-6%	-2%	-10%	28µM*	50µM*
CCCCCN(C(=O)CCC(=O)OCC(=O)N1CCC(C)CC1)c1c(N)n(CCCC)c(=O)[nH]c1=O	-7%	-1%	9%	16%	?	nt
CC(=O)NN1C(=O)/C(=C\c2ccc(O)cc2)SC1=S	85%	-17%	-34%	-16%	?	11%
CCOc1cccc(OCCCNCCCOC)c1	-2%	2.8µM*	40µM*	?	?	-8%
O=C(CCNC(=O)c1ccc(Br)cc1)NCc1ccccn1	1%	2%	-27%	39%	-1%	nt
CN1C(=O)CC(Nc2cccc3cccc(N)c23)C1=O (centres undefined)	-5%	?	?	1%	35µM*	-63%
COc1cc2c3cc1Oc1c(OC)c(OC)cc4c1[C@@H](Cc1ccc(O)c(c1)Oc1ccc(cc1)C[C@@H]3N(C)CC2)N(C)CC4	nt	nt	nt	nt	nt	12%
COc1nccnc1NS(=O)(=O)c1ccc(NC(=S)NC(=O)c2ccccc2)cc1	-7%	?	?	-16%	40µM*	-4%
Cc1ccc(S(=O)(=O)NCC(c2ccc(N(C)C)cc2)N2CCc3ccccc32)cc1 (centres undefined)	nt	14µM*	6.3µM*	?	11µM*	nt
CCN1CCN(C(=O)c2ccccc2Nc2ccc(SC(F)F)cc2)CC1	-11%	-24%	-28%	22%	50µM*	10%
Cc1nc2ccccc2c(=O)n1/N=C/c1cc(Br)ccc1O	-16%	?	-6%	54%	38%	-3%
COc1ccc(Br)cc1C1NC(c2ccc3c(c2)OCO3)=CC(c2ccccc2O)N1 (centres undefined)	nt	-24%[57.1 µM]	nt	8%[57 µM]	nt	nt
CCN(CC)CCNC(=O)c1ccc(Cn2c(=O)c3cccn3c3cccnc32)cc1	nt	-5%	-20%	30%	1%[59 µM]	nt
CC(C)C[C@H]1CN([C@@H](Cc2ccc(O)cc2)CN2CCC[C@H]2CN2C(=O)C(=O)NC[C@@H]2Cc2ccc(O)cc2)C(=O)C(=O)N1CCc1ccccc1	2%	nt	nt	nt	nt	nt
Nc1cc(Cl)ccc1N1CCCCCC1	-24%	-24%	-38%	-14%	10µM*	-1%
Cc1ccc(C(=O)O)cc1NC(=S)NC(=O)c1ccc(COc2ccccc2)cc1	?	?	50µM*	7%	nt	50µM*
Cc1ccc(NC(=O)Cc2nn(C)c(=O)c3ccccc23)cc1F	3µM*	35µM*	-1%	-6%	8%[59 µM]	-9%
O=C(NNC(=O)c1ccccc1-n1cccc1)c1ccc(Cl)nc1	-2%	-16%	6%	28%	10%[12.7 µM]	nt
COc1ccc(S(=O)(=O)N2CCN(CC(=O)NC(Cc3ccccc3)C(C)=O)CC2)cc1 (centres undefined)	-1%	-5%	nt	42%	nt	nt
SMILES	PLK1 PBD block	JMJD2A Tudor inh	BAZ2B inh	HP1b binding inh	G9a block	Sfp inh
N#CCC(=O)Nc1ccc(C(=O)OCC(=O)N=c2sccn2Cc2ccccc2Cl)cc1	1%	-31%	-6%	-3%	18%[0.501 µM]	nt
CC[C@H](C)[C@@H]1NC(=O)c2cc([N+](=O)[O-])cc(I)c2SC[C@@H](C(N)=O)NC(=O)[C@H](CCCCN)NC1=O	-10%	?	71µM*	1%	8.9µM*	?
Cc1ccnc(N2C(=O)c3ccccc3C2O)c1 (centres undefined)	-10%	-19%	-3%	37%	3%	-9%
C#CCOCCOCCOCCNc1nc(N2CCN(C(=O)[C@H](CCC(=O)O)n3cc(C(N)CO)nn3)CC2)nc(N2CCN(C(=O)[C@H](Cc3cc4ccccc4[nH]3)n3cc(C(N)[C@H](C)CC)nn3)CC2)n1 (some centres undefined)	-4%	45µM*	50µM*	13%	-1%[12.7 µM]	?
Cc1c(P(=S)(c2ccccc2)c2ccccc2)c2ccccc2n1C(=O)NCc1ccc(F)cc1	nt	-16%	nt	nt	nt	nt
C/C=C/c1ccc(OCCCCN2CCN(CC)CC2)c(OC)c1	-11%	20µM*	25µM*	?	nt	?
C=CCc1c(C)nc2c(OC)cccc2c1Cl	-22%	-11%	5%	27%	3%	13%
CCOC(=O)C1CCCCN1Cc1ccccc1C(F)(F)F (centres undefined)	-5%	4.5µM*	7%	?	50%[59 µM]	?
COc1ccccc1CNCc1ccc2c(c1)OCO2	-4%	nt	nt	nt	nt	nt
CCN(CC)S(=O)(=O)c1ccc2oc(Nc3ccc(OC)cc3)nc2c1	1%	-20%	-1%	-17%	20%	7%
Cc1ccc(OC(C)C(=O)N2CCN(CCc3ccccn3)CC2)cc1C (centres undefined)	nt	3%	4%	37%	-6%[59 µM]	nt
Cn1cc([N+](=O)[O-])c(C(=O)Nc2cc(Oc3ccccc3)cc([N+](=O)[O-])c2)n1	-15%	-18%	?	7%	-22%[59 µM]	-9%
NC/C=C/C(=O)O	nt	nt	nt	nt	7%[59 µM]	23%
CSc1ccccc1C(=O)Nc1cc([N+](=O)[O-])ccc1C	5%	-3%	-16%	15%	10µM*	-13%
CCOc1ccc(S(=O)(=O)N2CCC(C(=O)N3CCN(c4ccccc4F)CC3)CC2)cc1C	-8%	-22%	-12%	1%	nt	-2%
O=[N+]([O-])c1ccc(S(=O)(=O)N2CCSC2c2ccco2)cc1 (centres undefined)	12µM*	?	?	-22%	8.9µM*	40µM*
O=C(NNc1c2ccccc2nc2ccccc12)c1ccc(O)cc1	-5%	-32%	28µM*	?	?	-23%
CCOc1ccccc1NC(=O)CSc1nnc(N)s1	nt	-20%	-6%	22%	-5%[59 µM]	nt
Cn1c(=S)c2[nH]c(SCCN)nc2n(C)c1=O	27µM*	1.1µM*	nt	-14%	nt	nt
COc1ccc(NS(=O)(=O)c2cc(N)ccc2N2CCCC2)cc1	-11%	56µM*	nt	?	nt	nt

Screens as filed in PubChem.
